The binders below were run against AgAbp1 (assay: SPOT peptide array binding signal intensity (averaged, normalized) (arbitrary units (background-subtracted, floor 0; scale differs between SH3 domains)); higher = stronger binding of the SH3 domain to the peptide).
How it was run: (§1)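 E. coli BL21(DE3) was used to express GST-fused SH3 domains from four yeast species, which were then purified on glutathione Sepharose. These were incubated at 10 μg/ml in TBS-based blocking buffer overnight at 4°C on cellulose membranes carrying synthetic 15-mer peptides, in which cysteines were replaced by serines. Binding signal is the replicate average of normalized, background-subtracted spot intensity, in arbitrary units that differ between domains.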

Binder | SPOT peptide array binding signal intensity
RMVRRRPLRVQFSAR | 341

These binders were tested against AgBbc1 in the same assay as above.
How it was run: as §1

Binder | SPOT peptide array binding signal intensity
RMVRRRPLRVQFSAR | 152

Each binder was assayed against AgBem1-D1 in the same assay as above.
How it was run: as §1

Binder | SPOT peptide array binding signal intensity
RMVRRRPLRVQFSAR | 477

The binders below were run against AgBzz1-D1 in the same assay as above.
How it was run: as §1

Binder | SPOT peptide array binding signal intensity
RMVRRRPLRVQFSAR | 102

What follows are binders tested against AgBzz1-D2 in the same assay as above.
How it was run: as §1

Binder | SPOT peptide array binding signal intensity
RMVRRRPLRVQFSAR | 93.5

These binders were tested against AgCyk3 in the same assay as above.
How it was run: as §1

Binder | SPOT peptide array binding signal intensity
RMVRRRPLRVQFSAR | 3

Each binder was assayed against AgFus1 in the same assay as above.
How it was run: as §1

Binder | SPOT peptide array binding signal intensity
RMVRRRPLRVQFSAR | 2500

These binders were tested against AgHof1 in the same assay as above.
How it was run: as §1

Binder | SPOT peptide array binding signal intensity
RMVRRRPLRVQFSAR | 44.8

Each binder was assayed against AgHse1 in the same assay as above.
How it was run: as §1

Binder | SPOT peptide array binding signal intensity
RMVRRRPLRVQFSAR | 1410

These binders were tested against AgLsb1 in the same assay as above.
How it was run: as §1

Binder | SPOT peptide array binding signal intensity
RMVRRRPLRVQFSAR | 16.5

These binders were tested against AgLsb4 in the same assay as above.
How it was run: as §1

Binder | SPOT peptide array binding signal intensity
RMVRRRPLRVQFSAR | 606

Each binder was assayed against AgMyo5 in the same assay as above.
How it was run: as §1

Binder | SPOT peptide array binding signal intensity
RMVRRRPLRVQFSAR | 2.5

Each binder was assayed against AgNbp2 in the same assay as above.
How it was run: as §1

Binder | SPOT peptide array binding signal intensity
RMVRRRPLRVQFSAR | 1110

The binders below were run against AgRvs167 in the same assay as above.
How it was run: as §1

Binder | SPOT peptide array binding signal intensity
RMVRRRPLRVQFSAR | 10.8

The binders below were run against AgSho1 in the same assay as above.
How it was run: as §1

Binder | SPOT peptide array binding signal intensity
RMVRRRPLRVQFSAR | 634

These binders were tested against AgSla1-D1-D2 in the same assay as above.
How it was run: as §1

Binder | SPOT peptide array binding signal intensity
RMVRRRPLRVQFSAR | 284

These binders were tested against AgSla1-D3 in the same assay as above.
How it was run: as §1

Binder | SPOT peptide array binding signal intensity
RMVRRRPLRVQFSAR | 28.2

Each binder was assayed against CaAbp1-D1 in the same assay as above.
How it was run: as §1

Binder | SPOT peptide array binding signal intensity
RMVRRRPLRVQFSAR | 820

What follows are binders tested against CaAbp1-D2 in the same assay as above.
How it was run: as §1

Binder | SPOT peptide array binding signal intensity
RMVRRRPLRVQFSAR | 810

What follows are binders tested against CaBbc1 in the same assay as above.
How it was run: as §1

Binder | SPOT peptide array binding signal intensity
RMVRRRPLRVQFSAR | 247

What follows are binders tested against CaBem1-D1 in the same assay as above.
How it was run: as §1

Binder | SPOT peptide array binding signal intensity
RMVRRRPLRVQFSAR | 495

What follows are binders tested against CaBzz1-D1 in the same assay as above.
How it was run: as §1

Binder | SPOT peptide array binding signal intensity
RMVRRRPLRVQFSAR | 202

The binders below were run against CaBzz1-D2 in the same assay as above.
How it was run: as §1

Binder | SPOT peptide array binding signal intensity
RMVRRRPLRVQFSAR | 245

These binders were tested against CaCyk3 in the same assay as above.
How it was run: as §1

Binder | SPOT peptide array binding signal intensity
RMVRRRPLRVQFSAR | 104

These binders were tested against CaFus1 in the same assay as above.
How it was run: as §1

Binder | SPOT peptide array binding signal intensity
RMVRRRPLRVQFSAR | 3490

What follows are binders tested against CaHof1 in the same assay as above.
How it was run: as §1

Binder | SPOT peptide array binding signal intensity
RMVRRRPLRVQFSAR | 2.5

The binders below were run against CaHse1 in the same assay as above.
How it was run: as §1

Binder | SPOT peptide array binding signal intensity
RMVRRRPLRVQFSAR | 464

What follows are binders tested against CaLsb1 in the same assay as above.
How it was run: as §1

Binder | SPOT peptide array binding signal intensity
RMVRRRPLRVQFSAR | 12.5

Each binder was assayed against CaLsb4 in the same assay as above.
How it was run: as §1

Binder | SPOT peptide array binding signal intensity
RMVRRRPLRVQFSAR | 1050

What follows are binders tested against CaMyo5 in the same assay as above.
How it was run: as §1

Binder | SPOT peptide array binding signal intensity
RMVRRRPLRVQFSAR | 58

The binders below were run against CaNbp2 in the same assay as above.
How it was run: as §1

Binder | SPOT peptide array binding signal intensity
RMVRRRPLRVQFSAR | 1470

The binders below were run against CaRvs167 in the same assay as above.
How it was run: as §1

Binder | SPOT peptide array binding signal intensity
RMVRRRPLRVQFSAR | 190

What follows are binders tested against CaRvs167-3 in the same assay as above.
How it was run: as §1

Binder | SPOT peptide array binding signal intensity
RMVRRRPLRVQFSAR | 216

The binders below were run against CaSho1 in the same assay as above.
How it was run: as §1

Binder | SPOT peptide array binding signal intensity
RMVRRRPLRVQFSAR | 1620

What follows are binders tested against CaSla1-D1-D2 in the same assay as above.
How it was run: as §1

Binder | SPOT peptide array binding signal intensity
RMVRRRPLRVQFSAR | 590

The binders below were run against CaSla1-D3 in the same assay as above.
How it was run: as §1

Binder | SPOT peptide array binding signal intensity
RMVRRRPLRVQFSAR | 700

What follows are binders tested against ScAbp1 in the same assay as above.
How it was run: as §1

Binder | SPOT peptide array binding signal intensity
RMVRRRPLRVQFSAR | 188

What follows are binders tested against ScBbc1 in the same assay as above.
How it was run: as §1

Binder | SPOT peptide array binding signal intensity
RMVRRRPLRVQFSAR | 90.2

These binders were tested against ScBem1-D1 in the same assay as above.
How it was run: as §1

Binder | SPOT peptide array binding signal intensity
RMVRRRPLRVQFSAR | 142

These binders were tested against ScBzz1-D1 in the same assay as above.
How it was run: as §1

Binder | SPOT peptide array binding signal intensity
RMVRRRPLRVQFSAR | 39.5

The binders below were run against ScBzz1-D2 in the same assay as above.
How it was run: as §1

Binder | SPOT peptide array binding signal intensity
RMVRRRPLRVQFSAR | 238

What follows are binders tested against ScCyk3 in the same assay as above.
How it was run: as §1

Binder | SPOT peptide array binding signal intensity
RMVRRRPLRVQFSAR | 81.5

Each binder was assayed against ScFus1 in the same assay as above.
How it was run: as §1

Binder | SPOT peptide array binding signal intensity
RMVRRRPLRVQFSAR | 1530

These binders were tested against ScHof1 in the same assay as above.
How it was run: as §1

Binder | SPOT peptide array binding signal intensity
RMVRRRPLRVQFSAR | 12

What follows are binders tested against ScHse1 in the same assay as above.
How it was run: as §1

Binder | SPOT peptide array binding signal intensity
RMVRRRPLRVQFSAR | 2920

What follows are binders tested against ScLsb1 in the same assay as above.
How it was run: as §1

Binder | SPOT peptide array binding signal intensity
RMVRRRPLRVQFSAR | 23.2

What follows are binders tested against ScLsb2 in the same assay as above.
How it was run: as §1

Binder | SPOT peptide array binding signal intensity
RMVRRRPLRVQFSAR | 14

What follows are binders tested against ScLsb3 in the same assay as above.
How it was run: as §1

Binder | SPOT peptide array binding signal intensity
RMVRRRPLRVQFSAR | 1400

Each binder was assayed against ScLsb4 in the same assay as above.
How it was run: as §1

Binder | SPOT peptide array binding signal intensity
RMVRRRPLRVQFSAR | 364

Each binder was assayed against ScMyo3 in the same assay as above.
How it was run: as §1

Binder | SPOT peptide array binding signal intensity
RMVRRRPLRVQFSAR | 16

These binders were tested against ScMyo5 in the same assay as above.
How it was run: as §1

Binder | SPOT peptide array binding signal intensity
RMVRRRPLRVQFSAR | 2

What follows are binders tested against ScNbp2 in the same assay as above.
How it was run: as §1

Binder | SPOT peptide array binding signal intensity
RMVRRRPLRVQFSAR | 1660

These binders were tested against ScPex13 in the same assay as above.
How it was run: as §1

Binder | SPOT peptide array binding signal intensity
RMVRRRPLRVQFSAR | 40

The binders below were run against ScRvs167 in the same assay as above.
How it was run: as §1

Binder | SPOT peptide array binding signal intensity
RMVRRRPLRVQFSAR | 164

The binders below were run against ScSho1 in the same assay as above.
How it was run: as §1

Binder | SPOT peptide array binding signal intensity
RMVRRRPLRVQFSAR | 1900

Each binder was assayed against ScSla1-D1-D2 in the same assay as above.
How it was run: as §1

Binder | SPOT peptide array binding signal intensity
RMVRRRPLRVQFSAR | 1030

These binders were tested against ScSla1-D3 in the same assay as above.
How it was run: as §1

Binder | SPOT peptide array binding signal intensity
RMVRRRPLRVQFSAR | 217

What follows are binders tested against SpAbp1-D1 in the same assay as above.
How it was run: as §1

Binder | SPOT peptide array binding signal intensity
RMVRRRPLRVQFSAR | 558

What follows are binders tested against SpBbc1 in the same assay as above.
How it was run: as §1

Binder | SPOT peptide array binding signal intensity
RMVRRRPLRVQFSAR | 38.8

These binders were tested against SpBzz1-D1 in the same assay as above.
How it was run: as §1

Binder | SPOT peptide array binding signal intensity
RMVRRRPLRVQFSAR | 224

The binders below were run against SpBzz1-D2 in the same assay as above.
How it was run: as §1

Binder | SPOT peptide array binding signal intensity
RMVRRRPLRVQFSAR | 30.5

What follows are binders tested against SpCyk3 in the same assay as above.
How it was run: as §1

Binder | SPOT peptide array binding signal intensity
RMVRRRPLRVQFSAR | 7

What follows are binders tested against SpHof1 in the same assay as above.
How it was run: as §1

Binder | SPOT peptide array binding signal intensity
RMVRRRPLRVQFSAR | 556

The binders below were run against SpHof1-2 in the same assay as above.
How it was run: as §1

Binder | SPOT peptide array binding signal intensity
RMVRRRPLRVQFSAR | 29.5

The binders below were run against SpHof1-3 in the same assay as above.
How it was run: as §1

Binder | SPOT peptide array binding signal intensity
RMVRRRPLRVQFSAR | 862

What follows are binders tested against SpHse1 in the same assay as above.
How it was run: as §1

Binder | SPOT peptide array binding signal intensity
RMVRRRPLRVQFSAR | 874

Each binder was assayed against SpLsb1 in the same assay as above.
How it was run: as §1

Binder | SPOT peptide array binding signal intensity
RMVRRRPLRVQFSAR | 21

The binders below were run against SpLsb4 in the same assay as above.
How it was run: as §1

Binder | SPOT peptide array binding signal intensity
RMVRRRPLRVQFSAR | 1330

The binders below were run against SpMyo1 in the same assay as above.
How it was run: as §1

Binder | SPOT peptide array binding signal intensity
RMVRRRPLRVQFSAR | 46.2

What follows are binders tested against SpNbp2 in the same assay as above.
How it was run: as §1

Binder | SPOT peptide array binding signal intensity
RMVRRRPLRVQFSAR | 1850

What follows are binders tested against SpPex13 in the same assay as above.
How it was run: as §1

Binder | SPOT peptide array binding signal intensity
RMVRRRPLRVQFSAR | 320

The binders below were run against SpRvs167 in the same assay as above.
How it was run: as §1

Binder | SPOT peptide array binding signal intensity
RMVRRRPLRVQFSAR | 66.2

What follows are binders tested against SpSla1-D1-D2 in the same assay as above.
How it was run: as §1

Binder | SPOT peptide array binding signal intensity
RMVRRRPLRVQFSAR | 15

The binders below were run against SpSla1-D3 in the same assay as above.
How it was run: as §1

Binder | SPOT peptide array binding signal intensity
RMVRRRPLRVQFSAR | 81
